# Most compounds without a hit are left out; they make up all but 3.4% or so of the library.
# LGR2 inh – Drosophila LGR2 receptor signaling inhibition. HEK293 LGR2, CRE-luciferase, bursicon-stimulated, 4 h. inhibition, % at 9.99 µM. hit rate 0.35% among 380,000. AID 720647;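 active = drop in luminescence signal, shown as inhibition above about 50% in the replicate tests, limit read from the data, passing the limit was not always enough; inconclusive = probably only some replicates passing the limit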;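 note: agonist challenge used bursicon conditioned medium at about half maximal strength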
# PAX8 reporter – inhibitors of PAX8 transcriptional activity in RMG-I cells; RMG-I TPO-luciferase reporter, SteadyGlo, 24 h; hit rate 1.2% among 360,000; inhibition, % at 12.6 µM;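 active = mean replicate inhibition at least 60% with every replicate also reaching 60%; inconclusive = only one of the two criteria is met; inactive = mean below 60% and not all replicates reaching 60%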;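 note: luciferase light reporting Pax8 driven TPO promoter activity; plate controls were median of neutral control wells for no effect and mitoxantrone controls for full effect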
# SIRT5 inh – blocks human SIRT5 desuccinylation of peptide; Purified SirT5, succinyl-peptide AMC, trypsin-coupled fluorescence; inhibition, % at 15 µM; hit rate 1.1% among 330,000; Q9NXA8; in the data active = inhibition above about 15%; inconclusive = no clear call, values can overlap the other calls
# Target sequence (Q9NXA8 whole entry, looked up): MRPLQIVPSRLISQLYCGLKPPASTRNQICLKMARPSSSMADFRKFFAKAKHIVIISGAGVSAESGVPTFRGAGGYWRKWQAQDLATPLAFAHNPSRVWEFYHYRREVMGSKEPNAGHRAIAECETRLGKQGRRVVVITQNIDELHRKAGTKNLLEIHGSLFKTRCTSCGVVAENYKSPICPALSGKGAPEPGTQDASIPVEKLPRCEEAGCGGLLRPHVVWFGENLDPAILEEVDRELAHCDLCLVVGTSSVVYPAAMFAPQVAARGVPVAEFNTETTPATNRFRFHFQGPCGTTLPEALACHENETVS
# PGC1a acetyl inh – lowers PGC1a acetylation signal in U2OS cells. AlphaScreen anti-acetyl-lysine; with virally co-expressed GCN5 acetyltransferase. inhibition, % at 15.6 µM. hit rate 0.17% among 350,000. AID 651687;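 active = every replicate shows inhibition of at least 40%; inconclusive = mean inhibition at least 40% but some replicate below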;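 note: 0% = neutral control wells and 100% = positive control wells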
# EWS-Fli block – blocks EWS/Fli oncoprotein-driven transcription; A673 NR0B1-luciferase reporter, viability-normalised; inhibition, % at 12.6 µM; hit rate 0.67% among 350,000; AID 651661;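 active = mean inhibition of at least 50% after viability correction, with every replicate also passing that limit; inconclusive = mean reaches 50% but only one of two replicates passes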;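 note: firefly luciferase signal divided by Alamar Blue viability fluorescence both relative to DMSO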
# Ecoli rRNA inh – inhibits bacterial ribosomal RNA function over humanized ribosomes | E. coli WT GFP vs humanized-ribosome RFP mutants, fluorescence, 24 h; stronger effect = lower value; DMSO median 0, no signal -100 | GFP signal change (wild-type ribosome), % (test concentration not listed) | hit rate 1.6% among 350,000;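 active = significant combined selectivity score with lowered wild-type GFP, culture density cut under 30%, mutant RFP and density less affected; inactive = any of these conditions unmet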
# * = called active by the depositor; ? = inconclusive; . = no result shown; ! = a repeat was not active.
SMILES,LGR2 inh,PAX8 reporter,SIRT5 inh,PGC1a acetyl inh,EWS-Fli block,Ecoli rRNA inh
COc1ccc(S(=O)(=O)Nc2ccc3c(c2)C(=O)N([C@@H](C)CO)C[C@@H](C)[C@H](CN(C)S(=O)(=O)c2ccc(F)cc2)OCCCC[C@H](C)O3)cc1,10,7,8,-21,25,7
Cc1cc(NC(=O)c2c(-c3ccccc3Cl)noc2C)no1,7,.,-1,3,5,10
C[C@H]1CN([C@@H](C)CO)C(=O)Cc2cc(NC(=O)CCCCCC(=O)Nc3ccccc3N)ccc2O[C@@H]1CN(C)Cc1ccc(Oc2ccccc2)cc1,3,-26,29*,-6,23,-3
CC1CCCC=CC2CC(OC(=O)CN(C)C)CC2C(O)C=CC(=O)O1 (centres undefined),.,115*,.,67*,63*,0
COc1cccc(C(=O)Oc2ccc(/C=N/Nc3ccc(C(=O)O)cc3)cc2OC)c1,15,-72,8,7,-88,-33
C[C@H]1CN([C@@H](C)CO)C(=O)c2c(c3ccccc3n2C)-c2ccccc2CO[C@H]1CN(C)S(=O)(=O)c1ccc(C(F)(F)F)cc1,3,85*,0,6,11,6
N#Cc1c(N)n(C2OC(CO)C(O)C2O)c2ncnc(N)c12 (centres undefined),91*,109*,.,.,27,10
COc1ccc(C(C)NC(=S)NCc2ccc(F)cc2)cc1 (centres undefined),5,1,-3,-5,.,-16
N/C(=N\OC(=O)c1ccc(Cl)cc1Cl)c1ccccn1,93*,77*,.,.,.,.
C[C@H]1CCCCO[C@H](CN(C)Cc2ccc(Cl)c(Cl)c2)[C@@H](C)CN([C@@H](C)CO)C(=O)c2cc(NC(=O)Nc3ccc(C(F)(F)F)cc3)ccc2O1,3,78*,-5,-11,7,3
COC(=O)C[C@H]1C[C@H]2c3cc(NC(=O)Nc4ccc(OC)cc4)ccc3O[C@H]2[C@@H](CO)O1,.,.,.,.,.,0
Brc1ccccc1/C=N/Nc1ccc2ccccc2n1,-45,-95,-4,.,-15,-42
O=C(/C=C/c1cccs1)c1ccc(N2CCOCC2)cc1,93*,-27,0,.,20,5
COc1ccc(/C=N/NS(=O)(=O)c2ccc(C)cc2)cc1OC(=O)c1ccccc1,.,.,.,2,.,.
CC1(C(=O)NS(=O)(=O)c2ccc(Cl)s2)CCN1C(=O)C1(c2ccccc2)CCCC1 (centres undefined),-3,-8,0,16,-6,-31*
Cc1ccc(S(=O)(=O)Nc2ccc3c(c2)C(=O)N([C@@H](C)CO)C[C@@H](C)[C@@H](CN(C)S(=O)(=O)c2ccccc2)OCCCC[C@H](C)O3)cc1,3,3,0,1,12,1
CCOC(=O)N(C)C[C@H]1OCc2cn(nn2)CCCC(=O)N([C@H](C)CO)C[C@H]1C,1,.,17*,7,5,3
O=C(Nc1cc(F)ccc1F)N1CCN(c2ccnc3cc(Cl)ccc23)CC1,20,6,0,-11,7,-28*
CCc1ccc(-c2cc(C)no2)cc1S(=O)(=O)NCCCN1CCN(c2ccccc2)CC1,8,61*,0,.,9,-14
NC(=NCCCCCCN=C(N)/N=C(\N)Nc1ccc(Cl)cc1)/N=C(\N)Nc1ccc(Cl)cc1,23,98*!,0,-6,6,.
CCOC(=O)C1CCCN(C(=O)c2ccc3oc(CCc4ccccc4)nc3c2)C1 (centres undefined),-15,-119,4,-1,.,-29*
CC1Cc2ccccc2N1C(=S)NC(=O)C1(C)CC1(Cl)Cl (centres undefined),-5,7,3,-2,14,-54
O=C(Nc1ccccc1)N1CC(=O)N2[C@H](CO)[C@@H](c3ccc(C#CC4CCCCC4)cc3)[C@@H]2C1,-9,.,16*,-13,9,4
Cc1cc2c(sc3ccccc32)c(C)n1,-15,-21,-6,-15,-6,-24*
CCSCCc1nnc(NC(=O)Nc2cccc(C(F)(F)F)c2)s1,28,106*,2,.,24,.
SMILES,LGR2 inh,PAX8 reporter,SIRT5 inh,PGC1a acetyl inh,EWS-Fli block,Ecoli rRNA inh
CNC(=O)C[C@H]1CC[C@H]2[C@@H](COc3ccc(NC(=O)c4cccc(F)c4)cc3C(=O)N2C)O1,10,-7,2,-8,1,2
C[C@@H]1CN([C@@H](C)CO)C(=O)c2cccc(NC(=O)Nc3ccccc3)c2O[C@@H]1CN(C)Cc1ccc(C(=O)Nc2ccccc2N)cc1,-9,68*,2,-2,49,-1
COc1cc(C(=O)/C=C/c2cccnc2)ccc1O,10,23,2,.,-10,12
COc1ccccc1NS(=O)(=O)c1cccc(C(=O)N/N=C/c2ccc([N+](=O)[O-])o2)c1,21,93*,-6,-4,50,3
COc1ccccc1NC(=O)Nc1ccc2c(c1)C(=O)N(C)C[C@H](OC)[C@H](C)CN[C@@H](C)CO2,-6,8,22*,6,-1,0
COc1ccccc1C(=O)Nc1ccc2ccccc2c1,-63,-186,4,.,-137,-33*
COc1ccc2c3c(n(C)c2c1)[C@@H](CO)N(Cc1ccc2c(c1)OCO2)CC31CCN(C(C)=O)CC1,-14,-5,-2,-3,4,-2
CN(C)CC(=O)N1CC[C@@H]2[C@@H](CO)N(C)c3ccc(Br)cc3[C@@H]21,12,14,.,9,6,5
Cc1cc2occ(CC(=O)N(C)CC(=O)Nc3c(C)cccc3C)c2cc1C,-15,1,4,-3,1,-4
CN(C)c1ccc(Nc2nc(N)c3ccccc3n2)cc1,89*,78*,-8,.,77*,16
Cc1[nH]c2ccccc2c1/C=N/Nc1nc2ccccc2[nH]1,100*,3,0,-80,-43,-47*
N#Cc1ccc(-c2ccc([C@@H]3[C@@H]4CN(S(=O)(=O)c5ccc(-c6ccccc6)cc5)C[C@H]3N4)cc2)cc1,8,75*,4,85*,7,6
Nc1ccc(N=Nc2ccccc2)c2ccccc12,-6,15,-1,.,15,4
CN(C)c1ccc(/C=N/N=C/c2ccccc2O)cc1,56*,-85,.,.,.,.
CCN(CC)CCCN(C(=O)c1ccccc1C)c1nc(-c2ccc(OC)cc2)cs1,8,4,-3,-22,7,-10
Cc1ccc(C)c(N=Nc2ccc(O)c3ncccc23)c1,52*,-7,.,.,.,.
Cc1ccc(S(=O)(=O)N(C)CC(=O)NCCCc2ccccc2)cc1,-9,21,1,-17,13,-24*
COc1ccc2c3c([nH]c2c1)[C@H](CO)N(Cc1nccs1)CC31CCN(Cc2nccs2)CC1,.,.,.,.,.,1
NNc1nc2c(Cl)ccc(Cl)c2s1,-1,10,1,-8,6,-26*
Cc1noc(C)c1S(=O)(=O)N(C)C[C@H]1Oc2ccc(NC(=O)CCCCCC(=O)Nc3ccccc3N)cc2CC(=O)N([C@@H](C)CO)C[C@H]1C,4,-6,-7,-2,-20,1
O=C(C[C@H]1CC[C@@H](NC(=O)Nc2ccc(F)cc2)[C@@H](CO)O1)NCc1ccccn1,3,-15,1,-7,-1,4

# Compound activity from PubChem BioAssay.
